Only some compounds are listed: those with a hit (about 2.8% of all), similar ones and a draw of the others.
NSD2 inh: NSD2 histone methyltransferase inhibitors, primary screen, biochemical, AlphaScreen, single concentration, set 2 | Histone-lysine N-methyltransferase NSD2 (Homo sapiens), O96028 | NSD2 peptide methylation, 120 min | inhibition, % at 12.5 µM | 310,000 tested, 0.54% active | AID 743445, 2014; in the data active = inhibition above about 50%
Glyco luc inh: increase of ERlucT glycosylation luciferase signal, primary screen, N-linked glycosylation inhibitor project, D54 ERlucT cells, luminescence, set 2. D54 ERlucT glycosylation luciferase reporter, 24 h; percent of 100 nM tunicamycin response. reporter increase, % at 12.5 µM. 360,000 tested, 0.23% active;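 active = mean luciferase reporter signal, scaled so untreated is 0 and the glycosylation-blocking control 100, at or above a set limit in every replicate; inconclusive = mean reaches the limit but not every replicate does; inactive = mean below the limit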;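 also: luciferase carries N-glycosylation sites so blocking glycosylation raises the light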
EBV LMP1 NFkB: EBV LMP1-driven NF-kappaB luciferase reporter inhibitors, primary screen, cell-based, luminescence, single point | LMP1-induced NF-kappaB luciferase reporter cells | inhibition, % at 12.5 µM | 350,000 tested, 0.69% active | AID 504558, 2011; in the data active = inhibition above about 41%; inconclusive = no clear call, values can overlap the other calls
PAX8 reporter: inhibitors of PAX8-driven TPO luciferase reporter, primary screen, RMG-I cells, single concentration; SteadyGlo, 24 h; inhibition, % at 12.6 µM; 360,000 tested, 1.2% active; AID 652154, 2013;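 active = mean replicate inhibition at least 60% with every replicate also reaching 60%; inconclusive = only one of the two criteria is met; inactive = mean below 60% and not all replicates reaching 60%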;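 also: luciferase light reporting Pax8 driven TPO promoter activity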
Env fusion inh: inhibitors of HIV-1 Env-driven cell-cell fusion, primary screen, HeLa-JRFL effector, CEM21 target cells, luciferase. inhibition, % at 12.3 µM. 360,000 tested, 1.1% active;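 active = mean replicate inhibition score of at least 50 and every replicate individually at or above 50; inconclusive = only one of the two criteria met; inactive = mean below 50 and not all replicates reaching 50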
Shn3 inh set2: reduction of Shn3 3'UTR firefly luciferase signal, primary screen, Schnurri-3 inhibitor project, cell-based, Clone20 osteoblasts, set 2; Clone20 osteoblast Shn3 3'UTR firefly luciferase, 24 h; 360,000 tested, 0.52% active; inhibition, % at 12.5 µM;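 active = mean inhibition of at least 75% with every replicate also reaching 75%; inconclusive = mean inhibition at least 75% but some replicate below; inactive = mean inhibition below 75%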
Large screens that a line does not name were inactive; ! = a repeat was not active; [ ] = another dose, or the depositor's remark.

Cc1ccccc1Cn1cc(NC(=O)c2cc3nc(-c4ccco4)cc(C(F)(F)F)n3n2)cn1	none (no result: PAX8 reporter, Env fusion inh)
Cc1ccc(S(=O)(=O)N(C)C[C@@H]2Oc3ncc(Br)cc3C(=O)N([C@@H](C)CO)C[C@@H]2C)cc1	Env fusion inh 57.9[16.7 µM] (no result: NSD2 inh, Glyco luc inh, EBV LMP1 NFkB, Shn3 inh set2)
CC[C@@]12C(=O)N(c3cccc(Br)c3)C(=O)N1[C@H](c1ccc(Cl)cc1)[C@@H]1C(=O)N(C3CCCCC3)C(=O)[C@@H]12	Env fusion inh 94 (no result: NSD2 inh)
C[C@@H]1CN([C@H](C)CO)S(=O)(=O)c2ccc(C#Cc3ccc(F)cc3)cc2O[C@@H]1CN(C)C(=O)NC1CCCC1	none (no result: NSD2 inh, Glyco luc inh, EBV LMP1 NFkB, PAX8 reporter, Shn3 inh set2)
COC(=O)[C@]12C[C@H](CC(=O)N3CCN(C(=O)c4ccco4)CC3)C(=O)N(Cc3ccccc3)C1=C[C@H](C(C)(C)C)O[C@@H]2C	PAX8 reporter 74 (no result: NSD2 inh, Glyco luc inh, EBV LMP1 NFkB, Shn3 inh set2)
CCOc1cccc(C(=O)Nc2cccc(-c3nnc(-c4ccccc4)o3)c2)c1	none (no result: PAX8 reporter, Env fusion inh)
OC(c1cc(C(F)(F)F)nc2c(C(F)(F)F)cccc12)C1CCCCN1 (stereo not given)	none (no result: NSD2 inh)
O=C(NCCc1ccccc1)c1nccc2ccccc12	none (no result: NSD2 inh)
O=C(Nc1ccccc1F)N[C@@H]1CC[C@H](CCNC(=O)C2CCOCC2)O[C@@H]1CO	none (no result: NSD2 inh, Glyco luc inh, EBV LMP1 NFkB, Shn3 inh set2)
COC(=O)C1=C(C)N(Cc2cccc(C(F)(F)F)c2)C(=NCc2ccc(C(F)(F)F)cc2)NC1c1ccc(C(F)(F)F)cc1 (stereo not given)	PAX8 reporter 76.7 (no result: NSD2 inh, Glyco luc inh, EBV LMP1 NFkB, Shn3 inh set2)
O=C1C(Cl)=C(NCCCO)C(=O)c2ccccc21	none (no result: PAX8 reporter, Env fusion inh)
COc1ccc(-c2c3c(nc4sc5c(=O)[nH]c(C)nc5c24)CCC3)cc1	none (no result: PAX8 reporter, Env fusion inh)
N#Cc1ccc(C(=O)OCC(=O)N2CCOCC2)cc1	none
COC(=O)C1=C(C)N(Cc2ccc(C(F)(F)F)cc2)C(=NCc2ccccc2)NC1c1cccc(F)c1 (stereo not given)	PAX8 reporter 101.3, Env fusion inh inconclusive (no result: NSD2 inh, Glyco luc inh, EBV LMP1 NFkB, Shn3 inh set2)
CO[C@@H]1CN(C)C(=O)c2cc(NS(=O)(=O)c3cn(C)cn3)ccc2OC[C@H](C)N(C)C[C@@H]1C	none (no result: NSD2 inh, Glyco luc inh, EBV LMP1 NFkB, Shn3 inh set2)
CN(C)c1ccc(NC(=S)NCC2CCCO2)cc1 (stereo not given)	PAX8 reporter 65.1 (no result: Env fusion inh)
O=C(c1ccc(Cl)c(Cl)c1)N1CCC(=O)N([C@H](COCc2ccccc2)Cc2ccccc2)CC1	Env fusion inh 64 (no result: NSD2 inh, Glyco luc inh, EBV LMP1 NFkB, Shn3 inh set2)
Cc1cc(C)cc(NC(=O)c2ccc(CN3CCc4ccccc4C3)cc2)c1	none
O=C(COC(=O)/C(=C/c1cccs1)c1cccs1)NC(c1ccccc1)c1ccccc1	PAX8 reporter 93.4
COC(=O)C1=C(C)N(Cc2ccccc2)C(=NCCc2ccccn2)N[C@H]1c1cccc(C(F)(F)F)c1	Env fusion inh 80.0 (no result: NSD2 inh)
C#CC(=O)N(c1ccc(OC)c(OC)c1)C(C(=O)NC1CCCC1)c1cccs1 (stereo not given)	Shn3 inh set2 87 (no result: NSD2 inh, PAX8 reporter, Env fusion inh)
O=C1c2ccccc2C(=O)c2c1cccc2N(CCO)CCO	none
COc1ccc(S(=O)(=O)Nc2ccc3c(c2)C(=O)N([C@H](C)CO)C[C@@H](C)[C@H](CN(C)S(C)(=O)=O)OCCCC[C@@H](C)O3)cc1	none (no result: NSD2 inh, Glyco luc inh, EBV LMP1 NFkB, Shn3 inh set2)
c1ccc(CCNc2ccnc3cc4ccccc4cc23)cc1	Shn3 inh set2 94
CN(C)S(=O)(=O)c1ccc(Cl)c(C(=O)NCCNC(=O)c2cc(S(=O)(=O)N(C)C)ccc2Cl)c1	EBV LMP1 NFkB 71.4
Cn1c(=O)c2c(ncn2Cc2cccc(Cl)c2)n(C)c1=O	none (no result: PAX8 reporter)
COc1ccc(C(=O)/C=C2/C(=O)Nc3ccccc32)cc1	Glyco luc inh inconclusive
CC(C)N1C(=O)c2ccccc2NC(=O)C1C(=O)NCc1ccccc1 (stereo not given)	Env fusion inh 59 (no result: NSD2 inh, Glyco luc inh, EBV LMP1 NFkB, Shn3 inh set2)
COc1ccc(CC(N)c2csc(Nc3nncc4ccccc34)n2)cc1 (stereo not given)	Env fusion inh 58 (no result: EBV LMP1 NFkB)
CCN(CC)C(=O)c1oc2ccc(S(=O)(=O)N3CCCCCC3)cc2c1C	none (no result: PAX8 reporter, Env fusion inh)
C[C@H]1CN([C@@H](C)CO)S(=O)(=O)c2ccc(C#CC3(O)CCCC3)cc2O[C@@H]1CN(C)C(=O)Cc1ccncc1	none (no result: NSD2 inh, Glyco luc inh, EBV LMP1 NFkB, Shn3 inh set2)
